# Data: doi:10.1101/2024.03.05.583629
# Experiments:
# pT7_6His-AlfaTag-HOXD13 = pT7_6His-AlfaTag-HOXD13 (human, UniProt P35453 263-343); experiment: PADIT-seq; details: dsDNA, one strand shown
# pT7_6His-AlfaTag-ZIF268 = pT7_6His-AlfaTag-ZIF268 (human, UniProt P18146 335-423); experiment: PADIT-seq; details: dsDNA, one strand shown
# Chain of pT7_6His-AlfaTag-HOXD13 (P35453 263-343): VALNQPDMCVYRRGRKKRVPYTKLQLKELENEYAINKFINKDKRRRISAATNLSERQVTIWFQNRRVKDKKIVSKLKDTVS
Sequence,binding signal (pT7_6His-AlfaTag-HOXD13),binding signal (pT7_6His-AlfaTag-ZIF268)
CTCGAGGATATCAAGATCTGGCCTCGGCGCGATTGCGGGAACCTCTAGCTAGCCGACTCACTATAGGGATAATCGCCCTGAGCAAAGACC,-0.695 ± 0.114 log2FC,0.187 ± 0.0941 log2FC
CTCGAGGATATCAAGATCTGGCCTCGGCCTTTTATAGGGAACCTCTAGCTAGCCGACTCACTATAGGGATAATCGCCCTGAGCAAAGACC,3.21 ± 0.0791 log2FC,
CTCGAGGATATCAAGATCTGGCCTCGGCACGTGGGCGGGAACCTCTAGCTAGCCGACTCACTATAGGGATAATCGCCCTGAGCAAAGACC,-0.888 ± 0.116 log2FC,3.56 ± 0.0868 log2FC
CTCGAGGATATCAAGATCTGGCCTCGGCCTTTTACGAGGAACCTCTAGCTAGCCGACTCACTATAGGGATAATCGCCCTGAGCAAAGACC,3.52 ± 0.0778 log2FC,0.0308 ± 0.0876 log2FC
CTCGAGGATATCAAGATCTGGCCTCGGCGCGACAGCGGGAACCTCTAGCTAGCCGACTCACTATAGGGATAATCGCCCTGAGCAAAGACC,-1.04 ± 0.131 log2FC,0.028 ± 0.102 log2FC
CTCGAGGATATCAAGATCTGGCCTCGGCCCTTTAAAAGGAACCTCTAGCTAGCCGACTCACTATAGGGATAATCGCCCTGAGCAAAGACC,2.14 ± 0.0827 log2FC,0.0924 ± 0.0888 log2FC
CTCGAGGATATCAAGATCTGGCCTCGGCAGTTTAAAAGGAACCTCTAGCTAGCCGACTCACTATAGGGATAATCGCCCTGAGCAAAGACC,2.23 ± 0.0764 log2FC,0.0518 ± 0.0805 log2FC
CTCGAGGATATCAAGATCTGGCCTCGGCGCGTGGTACGGAACCTCTAGCTAGCCGACTCACTATAGGGATAATCGCCCTGAGCAAAGACC,-0.921 ± 0.116 log2FC,0.427 ± 0.0903 log2FC
CTCGAGGATATCAAGATCTGGCCTCGGCGCGTGGAGTGGAACCTCTAGCTAGCCGACTCACTATAGGGATAATCGCCCTGAGCAAAGACC,-0.822 ± 0.144 log2FC,0.252 ± 0.117 log2FC
CTCGAGGATATCAAGATCTGGCCTCGGCCGCCTACGCGGAACCTCTAGCTAGCCGACTCACTATAGGGATAATCGCCCTGAGCAAAGACC,-0.992 ± 0.109 log2FC,1.76 ± 0.0783 log2FC
CTCGAGGATATCAAGATCTGGCCTCGGCTTTTTAGTTGGAACCTCTAGCTAGCCGACTCACTATAGGGATAATCGCCCTGAGCAAAGACC,0.658 ± 0.103 log2FC,0.189 ± 0.0984 log2FC
CTCGAGGATATCAAGATCTGGCCTCGGCTGGCTAAAAGGAACCTCTAGCTAGCCGACTCACTATAGGGATAATCGCCCTGAGCAAAGACC,-0.708 ± 0.106 log2FC,0.0373 ± 0.0882 log2FC
CTCGAGGATATCAAGATCTGGCCTCGGCTTATGGGCGGGAACCTCTAGCTAGCCGACTCACTATAGGGATAATCGCCCTGAGCAAAGACC,1.03 ± 0.0902 log2FC,0.0657 ± 0.0898 log2FC
CTCGAGGATATCAAGATCTGGCCTCGGCATTTTATCTGGAACCTCTAGCTAGCCGACTCACTATAGGGATAATCGCCCTGAGCAAAGACC,0.909 ± 0.103 log2FC,0.0226 ± 0.102 log2FC
CTCGAGGATATCAAGATCTGGCCTCGGCTTATTAAAAGGAACCTCTAGCTAGCCGACTCACTATAGGGATAATCGCCCTGAGCAAAGACC,3.06 ± 0.0807 log2FC,0.0487 ± 0.0902 log2FC
CTCGAGGATATCAAGATCTGGCCTCGGCGAGTGGGCGGGAACCTCTAGCTAGCCGACTCACTATAGGGATAATCGCCCTGAGCAAAGACC,-0.602 ± 0.0984 log2FC,2.79 ± 0.0771 log2FC
CTCGAGGATATCAAGATCTGGCCTCGGCACGCTAAAAGGAACCTCTAGCTAGCCGACTCACTATAGGGATAATCGCCCTGAGCAAAGACC,-0.127 ± 0.102 log2FC,0.0119 ± 0.0913 log2FC
CTCGAGGATATCAAGATCTGGCCTCGGCGCGGATGCGGGAACCTCTAGCTAGCCGACTCACTATAGGGATAATCGCCCTGAGCAAAGACC,0.465 ± 0.106 log2FC,0.109 ± 0.102 log2FC
CTCGAGGATATCAAGATCTGGCCTCGGCGCCCCACGCGGAACCTCTAGCTAGCCGACTCACTATAGGGATAATCGCCCTGAGCAAAGACC,-0.996 ± 0.127 log2FC,0.0171 ± 0.103 log2FC
CTCGAGGATATCAAGATCTGGCCTCGGCGTTTTACTTGGAACCTCTAGCTAGCCGACTCACTATAGGGATAATCGCCCTGAGCAAAGACC,1.25 ± 0.0875 log2FC,

Sequence,binding signal (pT7_6His-AlfaTag-HOXD13),binding signal (pT7_6His-AlfaTag-ZIF268)
CTCGAGGATATCAAGATCTGGCCTCGGCTTTTTATTTGGAACCTCTAGCTAGCCGACTCACTATAGGGATAATCGCCCTGAGCAAAGACC,2.91 ± 0.0833 log2FC,0.188 ± 0.0912 log2FC
CTCGAGGATATCAAGATCTGGCCTCGGCTTTTTACCAGGAACCTCTAGCTAGCCGACTCACTATAGGGATAATCGCCCTGAGCAAAGACC,0.621 ± 0.101 log2FC,0.0254 ± 0.098 log2FC
CTCGAGGATATCAAGATCTGGCCTCGGCATCTTAAAAGGAACCTCTAGCTAGCCGACTCACTATAGGGATAATCGCCCTGAGCAAAGACC,1.62 ± 0.0869 log2FC,0.00209 ± 0.0901 log2FC
CTCGAGGATATCAAGATCTGGCCTCGGCTAAATAAAAGGAACCTCTAGCTAGCCGACTCACTATAGGGATAATCGCCCTGAGCAAAGACC,1.68 ± 0.0988 log2FC,
CTCGAGGATATCAAGATCTGGCCTCGGCCTACTAAAAGGAACCTCTAGCTAGCCGACTCACTATAGGGATAATCGCCCTGAGCAAAGACC,1.25 ± 0.0954 log2FC,
CTCGAGGATATCAAGATCTGGCCTCGGCATTTTACTCGGAACCTCTAGCTAGCCGACTCACTATAGGGATAATCGCCCTGAGCAAAGACC,0.755 ± 0.0905 log2FC,0.0783 ± 0.0882 log2FC
CTCGAGGATATCAAGATCTGGCCTCGGCTCGGTAAAAGGAACCTCTAGCTAGCCGACTCACTATAGGGATAATCGCCCTGAGCAAAGACC,0.426 ± 0.0878 log2FC,0.074 ± 0.0831 log2FC
CTCGAGGATATCAAGATCTGGCCTCGGCGGGTTAAAAGGAACCTCTAGCTAGCCGACTCACTATAGGGATAATCGCCCTGAGCAAAGACC,0.632 ± 0.0825 log2FC,0.0267 ± 0.0801 log2FC
CTCGAGGATATCAAGATCTGGCCTCGGCCGCGACCGCGGAACCTCTAGCTAGCCGACTCACTATAGGGATAATCGCCCTGAGCAAAGACC,-0.85 ± 0.123 log2FC,0.0618 ± 0.097 log2FC
CTCGAGGATATCAAGATCTGGCCTCGGCCGCCCAGGAGGAACCTCTAGCTAGCCGACTCACTATAGGGATAATCGCCCTGAGCAAAGACC,-1.1 ± 0.149 log2FC,0.0116 ± 0.118 log2FC
CTCGAGGATATCAAGATCTGGCCTCGGCGGCTTAAAAGGAACCTCTAGCTAGCCGACTCACTATAGGGATAATCGCCCTGAGCAAAGACC,-0.00793 ± 0.0839 log2FC,
CTCGAGGATATCAAGATCTGGCCTCGGCGTTTTATTGGGAACCTCTAGCTAGCCGACTCACTATAGGGATAATCGCCCTGAGCAAAGACC,3.37 ± 0.0853 log2FC,0.0618 ± 0.0949 log2FC
CTCGAGGATATCAAGATCTGGCCTCGGCCCCCTAAAAGGAACCTCTAGCTAGCCGACTCACTATAGGGATAATCGCCCTGAGCAAAGACC,0.578 ± 0.0983 log2FC,0.267 ± 0.0922 log2FC
CTCGAGGATATCAAGATCTGGCCTCGGCTCGTGGGCGGGAACCTCTAGCTAGCCGACTCACTATAGGGATAATCGCCCTGAGCAAAGACC,-0.771 ± 0.106 log2FC,2.74 ± 0.0778 log2FC
CTCGAGGATATCAAGATCTGGCCTCGGCGCAGTAAAAGGAACCTCTAGCTAGCCGACTCACTATAGGGATAATCGCCCTGAGCAAAGACC,2.28 ± 0.0773 log2FC,0.0357 ± 0.0818 log2FC
CTCGAGGATATCAAGATCTGGCCTCGGCCGCCCACTAGGAACCTCTAGCTAGCCGACTCACTATAGGGATAATCGCCCTGAGCAAAGACC,-0.944 ± 0.114 log2FC,0.246 ± 0.0891 log2FC
CTCGAGGATATCAAGATCTGGCCTCGGCATTTTATACGGAACCTCTAGCTAGCCGACTCACTATAGGGATAATCGCCCTGAGCAAAGACC,2.61 ± 0.0763 log2FC,0.0469 ± 0.0817 log2FC
CTCGAGGATATCAAGATCTGGCCTCGGCCACATAAAAGGAACCTCTAGCTAGCCGACTCACTATAGGGATAATCGCCCTGAGCAAAGACC,2.6 ± 0.0844 log2FC,0.0607 ± 0.0948 log2FC
CTCGAGGATATCAAGATCTGGCCTCGGCAACCTAAAAGGAACCTCTAGCTAGCCGACTCACTATAGGGATAATCGCCCTGAGCAAAGACC,-0.715 ± 0.12 log2FC,0.113 ± 0.099 log2FC
